From PubChem
Shown are actives, neighbours in structure and some others; about 3.4% of the full set was active somewhere.
MITF inh: MITF inhibitors, primary screen, biochemical, AlphaScreen, human; AlphaScreen MITF homodimerization, bead proximity signal; inhibition, % at 2.6 µM; actives 0.91% (n = 650,000); in the data active = inhibition above about 50%
Target sequence (O75030 whole entry, looked up): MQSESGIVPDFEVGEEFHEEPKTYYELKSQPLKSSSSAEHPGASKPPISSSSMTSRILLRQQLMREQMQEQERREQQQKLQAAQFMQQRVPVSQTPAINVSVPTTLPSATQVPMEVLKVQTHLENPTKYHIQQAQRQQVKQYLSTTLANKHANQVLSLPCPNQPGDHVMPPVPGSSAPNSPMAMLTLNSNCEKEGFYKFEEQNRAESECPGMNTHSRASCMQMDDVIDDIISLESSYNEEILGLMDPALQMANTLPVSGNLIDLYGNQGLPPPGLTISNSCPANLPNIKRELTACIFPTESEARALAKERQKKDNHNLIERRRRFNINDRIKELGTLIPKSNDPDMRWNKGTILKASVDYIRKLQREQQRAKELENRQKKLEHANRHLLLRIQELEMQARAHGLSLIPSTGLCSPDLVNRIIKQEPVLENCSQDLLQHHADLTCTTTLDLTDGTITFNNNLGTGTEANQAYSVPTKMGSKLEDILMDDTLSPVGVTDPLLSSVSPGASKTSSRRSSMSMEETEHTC
TEAD-YAP inh: TEAD-YAP interaction inhibition, primary screen, TEAD-YAP interaction inhibitor project, luminescence, HEK-TIYL cells. actives 1.4% (n = 640,000). TEAD-Gal4/YAP UAS-luciferase luminescence. inhibition, % at 9.12 µM; in the data active = inhibition above about 32%
GPR151 activ: activators of human GPR151, primary screen, cell-based, PathHunter beta-arrestin, luminescence; G-protein coupled receptor 151 (Homo sapiens), Q8TDV0; PathHunter beta-arrestin GPR151 cells; activation, % at 11.2 µM; actives 1% (n = 650,000); in the data active = activation above about 4.9%
FBW7 act: FBW7 E3 ligase activators, primary screen, biochemical, AlphaScreen, human; F-box/WD repeat-containing protein 7 (Homo sapiens), Q969H0; AlphaScreen FBW7–phospho-cyclin E peptide binding, activator screen; normalized activity (activation), % at 26.1 µM; actives 0.13% (n = 650,000); AID 1259310, 2017; in the data active = normalized activity above about 1.9%;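 note: purified mutant Fbw7 with reduced substrate affinity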
GPR151 confirm: GPR151 activators, triplicate retest, confirmation, cell-based, PathHunter beta-arrestin, luminescence | shares compounds with GPR151 activ | GPR151 PathHunter beta-arrestin cells, 90 min; % of EA-reagent control over plate median | activation, % at 11.2 µM | 6,700 tested, under 10 active;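 active = mean percent activation across replicates above the confirmation screen cutoff of 4.91%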
GPR119 ag: GPR119 activators in beta-arrestin cells, counter-screen for GPR151 activator project, cell-based, PathHunter beta-arrestin, luminescence, triplicate; actives 0.3% (n = 6,700); activation, % at 11.2 µM; 90 min; 0 = compound-well median, 100 = enzyme-acceptor control; AID 1508611, 2020; shares compounds with GPR151 activ;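 active = mean percent activation in the counterscreen above 29.09%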;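 note: counterscreen on off-target GPR119 to flag nonselective hits from the GPR151 activator screen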
Each line names hits and unclear results; the compound was inactive in the other large screens (follow-up assays come after a bar, where shown).

Oc1c(C=Nc2ccccc2)sc2ccccc12	none
Oc1ccc(Nc2nc(-c3ccccc3)cs2)cc1	none
COc1ccc(/C=C(/NC(=O)c2ccc(C)cc2)C(=O)O)c(OC)c1	GPR151 activ 5.3 | GPR151 confirm inactive | GPR119 ag inactive
COc1ccc(/C=N\NC(=O)c2cnccn2)cc1OCc1ccccc1	GPR151 activ 5.8 | GPR151 confirm inactive | GPR119 ag inactive
CCCCNC(=O)C1c2ccccc2C(=O)N(CCOC)C1c1ccc(F)cc1 (centres undefined)	none
COc1cccc(/C=N/NC(=O)c2[nH]nc(-c3ccccc3)c2C)c1O	GPR151 activ 7.6 | GPR151 confirm inactive | GPR119 ag inactive
CCOC(=O)CN1CC(O)=C(C=NCc2ccccc2)C1=O	GPR151 activ 7.4 | GPR151 confirm inactive | GPR119 ag inactive
NS(=O)(=O)c1ccc(NC(=S)NCc2ccc3c(c2)OCO3)cc1	GPR151 activ 9.1 | GPR151 confirm inactive | GPR119 ag inactive
COc1ccc(C2C(C#N)=C(N)Oc3cc(N)ccc32)cc1Br (centres undefined)	GPR151 activ 7.6 | GPR151 confirm inactive | GPR119 ag inactive
COc1cc(-c2nc3sc4c(c3c(=O)[nH]2)CCCC4)ccc1OCCOc1ccc(C)c(C)c1	GPR151 activ 5.7 | GPR151 confirm inactive | GPR119 ag inactive
O=c1cc(Cn2cc(C(F)(F)F)cc(Cl)c2=O)c2c(ccc3ccccc32)o1	none
Cc1cc([N+](=O)[O-])nn1Cc1ccc(-c2nc(-c3nonc3N)no2)cc1	none
CCOc1ccc(Nc2cc(N3CCN(CCOc4ccc(Cl)cc4)CC3)c3noc4c3c2C(=O)c2ccccc2-4)cc1	none
Cc1ccc(N2C(=O)NC(=O)/C(=C\c3ccc(N4CCCC4)c(F)c3)C2=O)cc1	none
Cc1ccccc1-c1cnnc(NCC2COCCO2)n1 (centres undefined)	GPR151 activ 7.4 | GPR151 confirm inactive | GPR119 ag inactive
C=CCOc1ccccc1CNc1ccc(C(=O)O)cc1	none
COc1ccc(C(Nc2cc(C)ccn2)c2ccc3ccc(C)nc3c2O)cc1OC (centres undefined)	none
O=C1NC(c2cc(I)ccc2Cl)=N/C1=C/c1cccs1	none
N#CC1=C(N)N(c2ccc(F)cc2)C2=C(C(=O)CCC2)C1c1ccc(F)cc1 (centres undefined)	none
CC(C)c1nnc(C2CCN(C(=O)Cn3c(=O)oc4ccccc43)CC2)o1	GPR151 activ 9.7 | GPR151 confirm inactive | GPR119 ag inactive
c1ccc(CN2CCC(Nc3ncc(-c4cccs4)cn3)CC2)cc1	GPR151 activ 6.8 | GPR151 confirm inactive | GPR119 ag inactive
OC1CCN(Cc2cccc(F)c2)CC1	none
CC(=O)OC12CC3C(C1C(C)=NN2C(=O)C(=O)N1N=C(C)C2C4C(CC21OC(C)=O)C4(C)C)C3(C)C (centres undefined)	GPR151 activ 7.8 | GPR151 confirm inactive | GPR119 ag inactive
CCCCCCCCCCCCCc1ccco1	GPR151 activ 7.1 | GPR151 confirm inactive | GPR119 ag inactive
CCOC(=O)c1[nH]c(C)c(C(=O)Nc2ccc(OC)cc2)c1C	none
N#CCCNS(=O)(=O)c1ccc(C(=O)OCc2cccc3ccccc23)cc1	none
CCOC(=O)C1C(=O)NC(SCC(=O)Nc2ccc(Br)cc2)=C(C#N)C1c1ccccc1OCC (centres undefined)	GPR151 activ 8.5 | GPR151 confirm inactive | GPR119 ag inactive
CN(Cc1ccccc1)S(=O)(=O)c1ccc(NS(C)(=O)=O)cc1	GPR151 activ 5.7 | GPR151 confirm inactive | GPR119 ag inactive
CC1C(=O)N(Cc2ccc(Cl)cc2Cl)C(=O)CS1=O (centres undefined)	GPR151 activ 6.6 | GPR151 confirm inactive | GPR119 ag inactive
CCCCOc1ccc(/C=c2\sc3nc(-c4ccncc4)nn3c2=O)cc1	GPR151 activ 5.1 | GPR151 confirm inactive | GPR119 ag inactive
CCCCOc1ccc(NC(=O)C(=O)NC)cc1	none
